# Source: PubChem BioAssay (NCATS)
# Inconclusive results are not listed. Where a call stands in place of a potency, no number is given. Calls of active or inactive are those of the source. The call rests on the fitted dose curve; in most records, active means well fitted cell-killing curve with a large enough effect; inconclusive means small, poorly fitted or top-dose-only effect, or effect the other way; inactive means flat fitted curve, though single readings scatter. Square brackets hold non-standard residues; d marks the D form. Peptide text beside a SMILES is read from it. * marks the point of attachment. ξ: configuration not given here. Hexanoyl = CCCCCC(=O)*; ξL = CC(C)CC(N)C(=O)O
# Assay: UWB1.289-WTBRCA1 Cancer Cell Toxicity qHTS against the NCATS CANVASS Library (AID 1347354)
# Conditions: UWB1.289-WTBRCA1 viability, CellTiter-Glo luminescence, 72 h; series mostly up to 38.3 µM; activity change, negative = cytotoxicity: at the top concentration
# How it was run: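 Luminescent ATP read-out (CellTiter-Glo, 15min at room temperature) measures survival after cells face an 11-point compound series for 72 hours at 37 degrees C/5% CO2.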
# Potency means the concentration at half of the fitted maximal effect.
Compound,"activity change, negative = cytotoxicity",outcome,Potency
CC(=O)N[C@H](C)c1nc(/C=C/C=C/C(=O)CC2CC(=O)CC[C@]2(C)O)cs1 (some centres not stated),13.5% (inactive),,
CN1C(=O)C(=O)N2C(=C[C@]3(c4c[nH]c5ccccc45)c4ccccc4N[C@H]23)C1=O,,inactive,
CN1CC[C@]23c4ccccc4N[C@H]1[C@]21CCN(C)[C@H]3Nc2ccccc21,14.3% (inactive),,
C/C=C1/C2=CCCN3C(=O)O[C@H]([C@H]1O)[C@H]23,-3.12% (inactive),,
COc1c(O)cc(O)c2c(=O)cc(-c3ccccc3)oc12,-20.6% (inactive),,
COC1C(C)OC(OCC23C[C@@H]4[C@H](C)CC[C@H]4C4(C=O)CC2C=C(C(C)C)C34C(=O)O)[C@@H](O)[C@H]1O (some centres not stated),3.43% (inactive),,
CN1CC[C@@]2([C@@]34CCN(C)[C@@H]3Nc3ccccc34)c3ccccc3N[C@@H]12,,inactive,
COc1ccc(-c2oc3cc(OC)cc(OC)c3c(=O)c2O)cc1,-2.19% (inactive),,
CC[C@@H](C)[C@H]1NC(=O)C(CC(C)C)NC(=O)[C@@H](CC(C)C)NC(=O)[C@H](Cc2c[nH]c3ccccc23)NC(=O)CNC(=O)[C@@H](CC(N)=O)NC1=O (stereo partly drawn) (cyclo(GW[dL][ξL][dI][dN])),,inactive,
Cc1cc(O)cc2c1C(=O)c1c(O)cc(O)cc1C2=O,3.62% (inactive),,
C=C(Cl)[C@](Cl)(CBr)CC[C@@H](Br)C(C)(C)Cl,,,18.8 µM (active)
C=C(C)C(=O)O[C@H]1C[C@@]2(C)OC(=CC2=O)/C(C)=C\[C@H]2OC(=O)C(=C)[C@H]12,,,10.6 µM (active)
C=C[C@]1(C)CC[C@@H]([C@H](C)C(=O)CC=C(C)C)O1,0.0633% (inactive),,
CC[C@@H]1C[C@@]2(CC)OC(=O)[C@@]3(CC)[C@H](CC)[C@@H]1[C@@H]23,,inactive,
[C-]#[N+][C@@]12C(=O)[C@@H]3[C@@H](O[C@@]4(C(=O)N(C)c5cccc1c54)C3(C)C)C(=O)[C@@]2(C)C=C,,inactive,
CCC(C)=C1OC(=O)[C@H](C)[C@H](O)[C@H](Cc2cccnc2)NC(=O)C(NC(=O)c2ncccc2O)C(C)OC1=O (some centres not stated),3.58% (inactive),,
C[C@@]12CCC[C@@](C)(C(=O)O)[C@H]1CC[C@@]13C[C@@H](CC[C@H]12)[C@](C)(O)C3,3.77% (inactive),,
O=C1OC(CCO)c2cccc(O)c21 (configuration not stated),,inactive,
C=C1C[C@]23C=CC(=O)[C@@](C)(CCCC(C)C(=O)N[C@@H](CO)C(=O)O)[C@@H]2C[C@@H]1CC3 (some centres not stated),,inactive,

Compound,"activity change, negative = cytotoxicity",outcome,Potency
COc1cc2ccc(=O)oc2c(O)c1O[C@@H]1O[C@H](CO)[C@@H](O)[C@H](O)[C@H]1O,18% [at 22.9 µM] (inactive),,
C/C(=C\[C@@H](C)CC/C=C/CC/C=C/C(=O)O)[C@@H](O)[C@H](C)C(=O)CCCC1CC(=O)NC(=O)C1,,inactive,
CO[C@@H](C[C@@H](C)[C@@H](O)/C=C/C=C/CNC(=O)C(C)(C)[C@H](O)\C(C)=C/C=C\C=C\Cc1cnco1)[C@]1(O)[C@@H](C)C(=O)N(C)[C@@]12COC2=O,,inactive,
O=C1CC(c2ccc(O)cc2)Oc2cc(O)cc(O)c21 (configuration not stated),6.36% (inactive),,
O=C1CC(c2ccc(O)cc2)Oc2cc(O)ccc21 (configuration not stated),-13.4% (inactive),,
CN1CC[C@@]23c4ccccc4N[C@@H]1[C@@]21CCN(C)[C@@H]3Nc2ccccc21,,inactive,
C[C@@]12CCC[C@@](C)(C(=O)O)[C@H]1C[C@@H](O)[C@@]13C[C@@H](CC[C@@H]21)[C@](C)(O)C3,,inactive,
O=Cc1ccc2n1C[C@]1(OC2)O[C@H](CO)[C@@H](O)[C@@H]1O,,inactive,
C=C[C@@]1(C)CC[C@@H]([C@H](C)C(C)=O)O1,,inactive,
C/C=C(/CO)C(=O)O[C@@H]1[C@H](O)[C@@H](C(=O)OC)O[C@@H]2C[C@H]3OC(n4cnc5c(N)ncnc54)[C@H](OC)[C@H]3O[C@@]12O (some centres not stated),0.862% (inactive),,
C/C=C/[C@H]1[C@H]2C(=O)c3c(O)c(C)c(O)c(C)c3[C@]1(C(=O)O)C(=O)C=C2C,,inactive,
C[C@@]12C[C@@H](C[C@@H]3C(=O)O[C@@H](c4ccoc4)[C@H](OC(=O)c4ccccc4)[C@@H]31)OC2=O,,inactive,
C=C1CCC2C(C)(C(=O)O)CCC(CC/C(C)=C/C(=O)NC(CCC(N)=O)C(=O)O)[C@@]2(C)C1 (some centres not stated),,inactive,
C=C1[C@@]2(C)CC3C4(C)CCC(O)C(C)(C)C4CCC3(C)[C@]1(C(=O)OC)C(=O)C(C)(O)C2=O (some centres not stated),,inactive,
CC(C)=CCC[C@]1(C)[C@H]2CC(=O)[C@@]3(CO3)[C@@H]1C2,,inactive,
CCCCCC(=O)N[C@@H](CC(C)C)C(=O)N[C@H](C=O)CCC(=O)O (Hexanoyl-Leu-Glu-aldehyde),,inactive,
COc1ccc([C@@H]2c3cc4c(cc3C(=O)C(C)C2C)OCO4)cc1OC (some centres not stated),9.32% (inactive),,
CC1(C)CC[C@]2(CO)CC[C@]3(C)C(=CCC4[C@@]5(C)CC[C@H](O)C(C)(C)C5CC[C@]43C)C2C1 (some centres not stated),,inactive,
